Measurements from PubChem BioAssay (EPA / NIEHS).
Active and inactive are the calls of the source. How the source made its calls: active means hit-call score of the fitted dose curve at least 0.9, where 1 is the maximum; inactive means score below 0.9.

Experiment: APR_HepG2_StressKinase_24hr: Apredica 24-hour HepG2 Assay for Stress Kinase (AID 2282922)
Conditions: HepG2 stress kinase (phospho-c-Jun) imaging, actives raise or lower the signal
Experimental: APR_HepG2_24hr is a cell-based, multiplexed-readout assay that uses HepG2, a human liver cell line, with measurements taken at 24 hours after chemical dosing in a 384-well plate.APR_HepG2_StressKinase_24hr is one of 10 assay component(s) measured or calculated from the APR_HepG2_24hr assay. It is designed to make measurements of enzyme activity, a form of enzyme reporter, as detected with fluorescence intensity signals by HCS Fluorescent Imaging technology.Data from the assay component APR_HepG2_StressKinase_24hr was analyzed into 1 assay endpoint. This assay endpoint, APR_HepG2_StressKinase_24hr, was analyzed with bidirectional fitting relative to DMSO as the negative control and baseline of activity. Using a type of enzyme reporter, measures of protein for gain or loss-of-signal activity can be used to understand the signaling at the pathway-level as they relate to the gene . Furthermore, this assay endpoint can be referred to as a primary readout, because this assay has produced multiple assay endpoints where this one serves a signaling function. To generalize the intended target to other relatable targets, this assay endpoint is annotated to the cell cycle intended target family, where the subfamily is stress response.
Cells were treated with dimethyl sulfoxide (DMSO) as a solvent control at a final concentration of 0.5% v/v or with compounds in DMSO with a resulting final DMSO concentration of 0.5% v/v. Compound treatment was done at concentrations of 0.39, 0.78, 1.56, 3.12, 6.24, 12.5, 25, 50, 100, and 200 uM in duplicate on each plate. Cells were treated with compounds for 1, 24, or 72 hr. Carbonyl […] m-chloro-phenylhydrazone (CCCP) and taxol were used as positive controls for mitochondrial function and cytoskeletal stability, respectively; DMSO served as the negative control for this experiment. Cells were fixed by the direct addition of 50 uL formaldehyde in Hank's Balanced Salt Solution (HBSS) to a final concentration of 3.7%. After incubation in the fixation medium for 30 min at room temperature (293-298 K), cells were rinsed twice with HBSS and treated with cell permeabilization buffer (16 uL of 0.5% Triton X-100) for 10 min at room temperature (293-298 K) before labeling. For mitochondrial membrane potential and mitochondrial measurements, pre-fixed cells were incubated with 50 uL of MitoTracker Red CMXRos (Invitrogen) at a concentration of 250 nM for 30 min before fixation. In the remaining cases, post-fixed cells were labeled by incubation with a multiplexed mixture of primary antibodies in HBSS for 60 min at room temperature (293-298 K) to detect immunoreactivity of c-Jun (1:500), phospho-histone H3 (1:100), phospho-histone H2A.x (1:200), p53 (1:400), alpha-tubulin (1:200) and Hoechst 33342 (2 ug/mL). Cells were labeled for multiplexed imaging on two separate plates: a) Hoechst 33342, MitoTracker Red, phospho-histone H3, and alpha-tubulin, and b) Hoechst 33342, phospho-histone H2A.x, and c-Jun. A final rinse with HBSS (50 uL) was performed before analysis. The primary and secondary antibodies for the proteins were phospho-histone H3 (rabbit anti-phospho-histone H3 and FITC-donkey anti-rabbit IgG), phospho-histone H2A.x (mouse anti-phospho-histone H2A.x and FITC-donkey anti-mouse IgG), c-Jun (rabbit anti-phospho-c-Jun and Cy3-donkey anti-rabbit IgG), p53 (sheep anti-p53 and Cy5-donkey anti-sheep IgG), alpha-tubulin (mouse anti-alpha-tubulin and Cy5-donkey anti-mouse IgG). These antibodies are available as the CellCiphr HepG2 assay kit (Millipore).Digital images of each well were captured using a Cellomics ArrayScan VTI (Thermo Scientific Cellomics) (0.8 NA objective, 0.63x optical coupler, and XF-93 filter set) at 20x magnification. The images were acquired using the autofocus feature of the ArrayScan instrument, which entails the following steps. First, the camera focuses on channel 1 (Hoechst 33342), where nuclei are identified. Second, a Z offset of 1 um is used for capturing mitochondria (MitoTracker Red). […]
For `Nc1ccccc1N`, the outcome was “inactive”. In the case of `NS(=O)(=O)c1cc2c(cc1Cl)NCNS2(=O)=O`, the outcome is reported as “inactive”. With `COc1ccc2c(c1)c(CC(=O)O)c(C)n2C(=O)c1ccc(Cl)cc1` the outcome was “inactive”. For `CNCc1cc(F)ccc1Oc1ccc(Cl)c(Cl)c1`, the outcome was “inactive”. In the case of `CC(=O)Oc1ccccc1C(=O)O`, the outcome is reported as “inactive”. For `NCCO`, the outcome was “inactive”. In the case of `COc1cc(-c2nc(NC(=O)c3cc4cc(C)cc(C)c4n3CC(=O)O)sc2CCC2CCCCC2)c(OC)cc1Cl`, the AC50 is reported as 48.8 µM (active). In the case of `CCCCC(CC)COC(=O)CC(C(=O)OCC(CC)CCCC)S(=O)(=O)O` (stereo not given), the outcome is reported as “inactive”. In the case of `FC(F)(F)C(F)(F)C(F)(F)C(F)(F)C(F)(F)C(F)(F)CCI`, the outcome is reported as “inactive”. With `CCCCN(CCCC)CCCC` the outcome was “inactive”. In the case of `COCCOC[C@H](CC1(C(=O)NC2CCC(C(=O)O)CC2)CCCC1)C(=O)Oc1ccc2c(c1)CCC2` (stereo not given in full), the outcome is reported as “inactive”. With `C1CCC(SSC2CCCCC2)CC1` the outcome was “inactive”. With `Cc1nc(C)nc(N2C[C@@H](C)N(c3ccnc([C@@H](C)O)n3)[C@@H](C)C2)n1` the outcome was “inactive”. For `O=[N+]([O-])C(CO)(CO)CO`, the outcome was “inactive”. For `C=CCOC(=O)c1ccccc1C(=O)OCC=C`, the outcome was “inactive”. In the case of `CCCCCCCCCCCCCO`, the outcome is reported as “inactive”. For `Cc1nc(-c2ccc3c(c2)CCN(CCC2CCC(NC(=O)/C=C/c4ccc(F)cc4)CC2)CC3)no1` (stereo not given), the outcome was “inactive”. In the case of `O=C(O)Cc1ccccc1Nc1c(Cl)cccc1Cl`, the outcome is reported as “inactive”. For `CN[C@H]1CC[C@@H](c2ccc(Cl)c(Cl)c2)c2ccc(S(N)(=O)=O)cc21`, the outcome was “inactive”. For `Oc1ccc2ccccc2c1N=Nc1ccccc1`, the outcome was “inactive”. In the case of `Nc1nc(N)c2nc(CNc3ccc(C(=O)N[C@@H](CCC(=O)O)C(=O)O)cc3)cnc2n1`, the outcome is reported as “inactive”. With `Cc1ccc(C)c(O)c1C` the outcome was “inactive”. For `CC(=O)OCCOCCOCCOC(C)=O`, the outcome was “inactive”. In the case of `c1cc(-c2ccncc2)ccn1`, the outcome is reported as “inactive”. With `Cc1cccc([N+](=O)[O-])c1C` the outcome was “inactive”. In the case of `Cc1ccccc1Cl`, the outcome is reported as “inactive”. In the case of `CCCCCCCCCCO`, the outcome is reported as “inactive”. For `Cc1cc(NC(=O)C(=O)O)cc(C)c1Oc1ccc(O)c2c1CCC2`, the outcome was “inactive”. In the case of `O=C(O)CCCCC(=O)O`, the outcome is reported as “inactive”. With `COc1ccc(S(=O)(=O)N2C(=O)[C@@](c3ccccc3OC)(N3C[C@H](O)C[C@H]3C(=O)N(C)C)c3cc(Cl)ccc32)c(OC)c1` the outcome was “inactive”. With `CCCCCCCCCCCCCCCCCC(=O)O` the outcome was “inactive”. In the case of `CCNc1cccc(C)c1`, the outcome is reported as “inactive”. With `Cc1oc(-c2ccccc2)nc1CCOc1cccc2c1ccn2CCC(=O)O` the outcome was “inactive”. In the case of `Nc1ccc2c(c1)C(=O)c1ccccc1C2=O`, the outcome is reported as “inactive”. In the case of `C=CCc1ccc(O)c(OC)c1`, the outcome is reported as “inactive”. With `Cc1ccc(C)c(C)c1` the outcome was “inactive”. In the case of `CN1CCCC1=O`, the outcome is reported as “inactive”. With `CC=Cc1ccc(O)c(OC)c1` the outcome was “inactive”. In the case of `CC1(C)CC(N=C=O)CC(C)(CN=C=O)C1` (stereo not given), the outcome is reported as “inactive”. For `CC1=C(/C=C/C(C)=C/C=C/C(C)=C/CO)C(C)(C)CCC1`, the AC50 was 72.1 µM (active).
